Records with an inconclusive call do not appear. Calls of active or inactive are those of the source. Rule for the calls, unless noted: active = hit-call score of the fitted dose curve at least 0.9, where 1 is the maximum; inconclusive = response in the unintended direction; inactive = score below 0.9.
How the values were obtained:
[1] = ATG_TCF_b_cat_CIS: Attagene CIS-FACTORIAL HepG2 Assay for human T-Cell-Factor with beta-catenin (TCF/b-cat) (AID 2282965; active = hit-call score of the fitted dose curve at least 0.9, where 1 is the maximum; inactive = score below 0.9); settings: HepG2 TCF/beta-catenin cis-reporter transcription, actives raise or lower the signal
How it was run: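 Cells of the HepG2 line carry transiently transfected reporter units whose promoters respond to endogenous factors. Twenty-four hours post-dosing, reporter mRNA induction is measured by fluorescent RT-PCR and capillary electrophoresis, with DMSO as baseline.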

[2] = ATG_TAL_CIS: Attagene CIS-FACTORIAL HepG2 Assay for human TAL Basal Promoter (AID 2282966; active = hit-call score of the fitted dose curve at least 0.9, where 1 is the maximum; inactive = score below 0.9;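 note: background control endpoint measuring basal TAL promoter reporter mRNA not a specific factor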); settings: HepG2 Attagene cis-factorial TAL promoter reporter; actives raise or lower the signal
How it was run: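 HepG2, transient MRTU transfection, 24 h compound exposure; RNA → oligo(dT) RT → PCR → 6-FAM primer extension → HpaI digest → CE fluorescence. Bidirectional curve fit vs DMSO. Background-control readout.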

[3] = ATG_TGFb_CIS: Attagene CIS-FACTORIAL HepG2 Assay for human Transforming Growth Factor (TGF) (AID 2282967; active = hit-call score of the fitted dose curve at least 0.9, where 1 is the maximum; inactive = score below 0.9); settings: HepG2 Attagene CIS TGFb reporter, mRNA transcription; actives raise or lower the signal
How it was run: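 Transient MRTU transfection of HepG2 (FuGene 6). Dose 24 h. TriZol RNA, oligo(dT) RT, PCR, 6-FAM primer extension, HpaI cut, CE. Bidirectional fit, DMSO = baseline.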

[4] = ATG_VDRE_CIS: Attagene CIS-FACTORIAL HepG2 Assay for human Vitamin D Receptor Element (VDRE) (AID 2282968; active = hit-call score of the fitted dose curve at least 0.9, where 1 is the maximum; inactive = score below 0.9); settings: HepG2 VDRE cis-reporter transcription, actives raise or lower the signal
How it was run: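 Compounds were applied for 24 h to HepG2 cells transfected with promoter-regulated reporter units. Total RNA was reverse-transcribed, and reporter amplicons were fluorescently labelled and sized by capillary electrophoresis.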

[5] = target: X-box-binding protein 1 (Homo sapiens) (UniProt P17861); assay: ATG_Xbp1_CIS: Attagene CIS-FACTORIAL HepG2 Assay for human X-box Binding Protein 1 (XBP1) (AID 2282972; active = hit-call score of the fitted dose curve at least 0.9, where 1 is the maximum; inactive = score below 0.9); settings: HepG2 XBP1 cis-element reporter, Attagene multiplex; actives raise or lower the signal
X-box-binding protein 1 (Homo sapiens), sequence (P17861 whole entry, looked up): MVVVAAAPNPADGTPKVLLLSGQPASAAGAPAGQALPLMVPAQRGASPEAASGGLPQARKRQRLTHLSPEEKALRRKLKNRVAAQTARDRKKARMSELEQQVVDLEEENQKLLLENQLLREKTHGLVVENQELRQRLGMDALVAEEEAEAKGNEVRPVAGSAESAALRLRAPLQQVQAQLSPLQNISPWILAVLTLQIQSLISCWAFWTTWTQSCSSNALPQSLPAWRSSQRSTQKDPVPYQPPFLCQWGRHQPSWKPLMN
How it was run: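 Multiplexed cis-reporter readout in transfected HepG2 liver cells. Exposure lasted 24 hours. Activity in either direction was fitted against DMSO as negative control and baseline.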

[6] = ATG_M_19_TRANS: Attagene TRANS-FACTORIAL HepG2 Assay for M19 Transcription Factor (Internal Marker) (AID 2282974); settings: HepG2 Attagene TRANS-FACTORIAL M19 internal marker reporter
How it was run: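 Using RT-PCR and capillary electrophoresis, reporter mRNA from transiently transfected human HepG2 cells was quantified following 24 h exposure; activity was fitted in the positive direction against DMSO.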

[7] = target: Hepatocyte nuclear factor 4-alpha (Homo sapiens) (UniProt P41235); assay: ATG_HNF4a_TRANS: Attagene TRANS-FACTORIAL HepG2 Assay for human Hepatocyte Nuclear Factor 4 alpha (HNF4a) (AID 2282982); settings: HepG2 HNF4a transactivation reporter, mRNA readout
Hepatocyte nuclear factor 4-alpha (Homo sapiens), sequence (P41235 whole entry, looked up, the tested form may be a part): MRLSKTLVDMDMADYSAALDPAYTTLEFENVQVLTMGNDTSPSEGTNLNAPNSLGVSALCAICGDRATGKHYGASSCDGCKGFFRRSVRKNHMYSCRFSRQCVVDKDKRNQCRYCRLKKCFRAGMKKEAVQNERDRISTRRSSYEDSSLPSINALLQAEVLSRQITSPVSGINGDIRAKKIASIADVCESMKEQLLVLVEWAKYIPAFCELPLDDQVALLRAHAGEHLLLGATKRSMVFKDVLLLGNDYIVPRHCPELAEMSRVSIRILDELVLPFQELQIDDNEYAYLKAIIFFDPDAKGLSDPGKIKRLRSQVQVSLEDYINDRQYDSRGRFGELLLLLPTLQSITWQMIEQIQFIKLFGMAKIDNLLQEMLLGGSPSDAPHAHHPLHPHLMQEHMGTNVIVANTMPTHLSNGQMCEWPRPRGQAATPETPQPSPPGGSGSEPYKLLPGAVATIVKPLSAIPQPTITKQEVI
How it was run: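 Endpoint reflects transcriptional activation of a GAL4-UAS reporter by an HNF4a-GAL4 chimera in transfected HepG2 cells, 24 h post-dosing. Fluorescence from RT-PCR products separated by capillary electrophoresis; DMSO baseline.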

[8] = ATG_M_06_TRANS: Attagene TRANS-FACTORIAL HepG2 Assay for M06 Transcription Factor (Internal Marker) (AID 2282983); settings: HepG2 Attagene TRANS M06 internal marker reporter
How it was run: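 Read-out: fluorescent reporter cDNA fragments resolved by capillary electrophoresis after RT-PCR and HpaI cut. Source cells were HepG2 carrying transfected multi-reporter GAL4 constructs, dosed 24 h. Increase over DMSO control analysed.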

[9] = ATG_M_32_TRANS: Attagene TRANS-FACTORIAL HepG2 Assay for M32 Transcription Factor (Internal Marker) (AID 2282984); settings: HepG2 Attagene TRANS M32 internal marker reporter;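 note: transcript level of a background control reporter unit measured by RT-PCR and capillary electrophoresis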
How it was run: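 Internal-marker readout from a multiplexed transcription reporter panel. HepG2 cells were transfected with GAL4-UAS reporter units, treated 24 hours, and reporter transcript levels determined by fluorescence after RT-PCR and capillary separation.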

[10] = target: Transcriptional activator Myb (Homo sapiens) (UniProt P10242); assay: ATG_Myb_CIS: Attagene CIS-FACTORIAL HepG2 Assay for human Myeloblastosis (Myb) Proto-Oncogene Transcription Factor (AID 2282986; active = hit-call score of the fitted dose curve at least 0.9, where 1 is the maximum; inactive = score below 0.9); settings: HepG2 Attagene CIS-FACTORIAL Myb reporter transcription; actives raise or lower the signal
Transcriptional activator Myb (Homo sapiens), sequence (P10242 whole entry, looked up): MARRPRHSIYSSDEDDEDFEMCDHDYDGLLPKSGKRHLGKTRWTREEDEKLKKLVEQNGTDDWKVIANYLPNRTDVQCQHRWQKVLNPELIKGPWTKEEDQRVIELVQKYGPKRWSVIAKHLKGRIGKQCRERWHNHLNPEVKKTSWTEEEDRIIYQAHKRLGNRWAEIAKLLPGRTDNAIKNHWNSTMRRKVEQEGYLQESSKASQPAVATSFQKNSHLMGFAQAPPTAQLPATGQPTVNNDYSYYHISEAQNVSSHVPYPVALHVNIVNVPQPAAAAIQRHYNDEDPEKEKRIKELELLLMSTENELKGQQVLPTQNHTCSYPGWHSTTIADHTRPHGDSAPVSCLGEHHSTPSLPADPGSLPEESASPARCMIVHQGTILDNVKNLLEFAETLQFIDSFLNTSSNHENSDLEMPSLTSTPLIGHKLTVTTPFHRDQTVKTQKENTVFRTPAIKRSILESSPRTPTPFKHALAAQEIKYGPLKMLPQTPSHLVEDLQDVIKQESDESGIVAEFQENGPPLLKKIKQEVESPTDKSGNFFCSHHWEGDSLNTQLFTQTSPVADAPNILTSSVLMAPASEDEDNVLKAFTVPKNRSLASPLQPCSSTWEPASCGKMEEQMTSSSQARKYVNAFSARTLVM
How it was run: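 In this HepG2 transient-transfection format, cis-regulated reporter mRNA is quantified 24 h post-dosing by RT-PCR with capillary electrophoresis, fitted bidirectionally to DMSO baseline.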

[11] = target: Estrogen-related receptor gamma (Homo sapiens) (UniProt P62508); assay: ATG_ERRg_TRANS: Attagene TRANS-FACTORIAL HepG2 Assay for human Estrogen-Related Receptor gamma (ERRg) (AID 2282977); settings: HepG2 Attagene TRANS reporter, ERRg transactivation;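 note: hits increase reporter signal over DMSO so potencies reflect activators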
Estrogen-related receptor gamma (Homo sapiens), sequence (P62508 whole entry, looked up, the tested form may be a part): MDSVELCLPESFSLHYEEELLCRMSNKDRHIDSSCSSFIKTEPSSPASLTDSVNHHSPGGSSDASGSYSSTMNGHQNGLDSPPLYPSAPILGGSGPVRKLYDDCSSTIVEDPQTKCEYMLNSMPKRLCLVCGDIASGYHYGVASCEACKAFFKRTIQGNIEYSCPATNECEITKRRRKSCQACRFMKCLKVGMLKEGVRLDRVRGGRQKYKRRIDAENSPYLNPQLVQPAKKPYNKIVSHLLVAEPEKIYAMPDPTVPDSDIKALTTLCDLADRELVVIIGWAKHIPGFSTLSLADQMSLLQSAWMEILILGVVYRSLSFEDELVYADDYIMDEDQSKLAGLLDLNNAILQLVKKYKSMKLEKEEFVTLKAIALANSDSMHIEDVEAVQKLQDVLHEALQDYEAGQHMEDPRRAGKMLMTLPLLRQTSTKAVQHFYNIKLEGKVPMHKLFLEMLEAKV
How it was run: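 Induction of reporter transcripts through a chimeric NR-Gal4 protein is quantified in transfected human HepG2 liver cells after 24 h chemical exposure, using RT-PCR with capillary electrophoresis detection and DMSO as baseline.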

[12] = target: Nuclear receptor subfamily 1 group I member 3 (Homo sapiens) (UniProt Q14994); assay: ATG_CAR_TRANS: Attagene TRANS-FACTORIAL HepG2 Assay for human Constitutive Androstane Receptor (CAR) (AID 2282969); settings: HepG2 Attagene TRANS-FACTORIAL CAR reporter;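 note: activators raise reporter mRNA above DMSO so AC50 marks induction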
Nuclear receptor subfamily 1 group I member 3 (Homo sapiens), sequence (Q14994 whole entry, looked up, the tested form may be a part): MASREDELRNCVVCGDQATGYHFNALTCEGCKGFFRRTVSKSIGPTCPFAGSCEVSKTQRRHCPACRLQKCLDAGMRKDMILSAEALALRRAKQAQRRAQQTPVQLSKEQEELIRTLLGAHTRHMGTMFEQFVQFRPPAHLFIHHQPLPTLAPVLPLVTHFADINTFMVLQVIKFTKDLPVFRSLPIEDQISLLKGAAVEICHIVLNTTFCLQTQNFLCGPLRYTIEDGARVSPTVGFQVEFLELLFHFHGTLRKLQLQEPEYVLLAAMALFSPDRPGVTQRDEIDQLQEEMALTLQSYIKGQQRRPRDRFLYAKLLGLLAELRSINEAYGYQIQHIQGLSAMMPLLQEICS
How it was run: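 Transiently transfected HepG2, multiplex TRANS reporters (CAR-Gal4 chimera driving GAL4-UAS reporter). 24 h dosing. Readout: reporter transcript by RT-PCR + capillary electrophoresis, fluorescence intensity; positive direction vs DMSO.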

[13] = target: Estrogen receptor (Homo sapiens) (UniProt P03372); assay: ATG_ERa_TRANS: Attagene TRANS-FACTORIAL HepG2 Assay for human Estrogen Receptor alpha (ERa) (AID 2282970); settings: HepG2 Attagene TRANS ERa GAL4 reporter, mRNA
Estrogen receptor (Homo sapiens), sequence (P03372 whole entry, looked up, the tested form may be a part): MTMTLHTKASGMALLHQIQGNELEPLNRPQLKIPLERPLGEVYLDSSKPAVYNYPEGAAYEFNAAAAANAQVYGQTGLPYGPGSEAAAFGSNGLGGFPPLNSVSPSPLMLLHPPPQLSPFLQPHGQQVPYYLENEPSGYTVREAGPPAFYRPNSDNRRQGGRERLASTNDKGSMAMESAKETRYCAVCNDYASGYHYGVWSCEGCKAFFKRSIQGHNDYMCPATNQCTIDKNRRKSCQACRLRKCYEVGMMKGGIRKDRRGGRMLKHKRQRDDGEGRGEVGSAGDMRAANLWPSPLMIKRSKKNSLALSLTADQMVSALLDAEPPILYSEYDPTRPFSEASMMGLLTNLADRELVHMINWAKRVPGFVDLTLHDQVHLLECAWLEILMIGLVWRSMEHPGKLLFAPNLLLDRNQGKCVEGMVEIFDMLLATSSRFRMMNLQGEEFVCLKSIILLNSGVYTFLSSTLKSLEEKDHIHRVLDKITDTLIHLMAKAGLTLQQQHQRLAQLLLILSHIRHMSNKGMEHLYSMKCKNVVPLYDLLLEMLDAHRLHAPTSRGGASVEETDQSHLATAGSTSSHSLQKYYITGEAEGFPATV
How it was run: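 Reporter mRNA induction after 24 hours, detected by fluorescent RT-PCR and capillary electrophoresis, gives the read-out. Cells are HepG2 transiently transfected with GAL4-UAS reporter transcription units responding to chimeric NR-Gal4. Activity is taken as gain of signal over DMSO baseline.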

[14] = target: Steroid hormone receptor ERR1 (Homo sapiens) (UniProt P11474); assay: ATG_ERRa_TRANS: Attagene TRANS-FACTORIAL HepG2 Assay for human Estrogen-Related Receptor alpha (ERRa) (AID 2282971); settings: HepG2 Attagene TRANS reporter, ERRa transactivation
Steroid hormone receptor ERR1 (Homo sapiens), sequence (P11474 whole entry, looked up, the tested form may be a part): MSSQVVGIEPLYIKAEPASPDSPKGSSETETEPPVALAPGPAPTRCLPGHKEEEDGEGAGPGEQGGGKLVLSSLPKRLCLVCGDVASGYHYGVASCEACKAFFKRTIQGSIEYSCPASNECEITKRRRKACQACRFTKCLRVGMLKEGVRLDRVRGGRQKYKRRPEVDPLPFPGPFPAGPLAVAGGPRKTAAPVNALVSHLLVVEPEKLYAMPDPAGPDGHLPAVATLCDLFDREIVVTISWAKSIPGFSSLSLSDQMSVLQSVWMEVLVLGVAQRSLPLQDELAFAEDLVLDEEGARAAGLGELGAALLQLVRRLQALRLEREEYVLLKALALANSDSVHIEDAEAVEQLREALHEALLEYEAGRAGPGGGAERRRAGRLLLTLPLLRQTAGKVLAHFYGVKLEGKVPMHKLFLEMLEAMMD
How it was run: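 Transfected HepG2, 24 h dosing, ERRa-Gal4 chimera driving GAL4-UAS reporter. Readout: reporter mRNA via RT-PCR plus capillary electrophoresis (fluorescence). Positive direction vs DMSO control.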

[15] = target: Glucocorticoid receptor (Homo sapiens) (UniProt P04150); assay: ATG_GR_TRANS: Attagene TRANS-FACTORIAL HepG2 Assay for human Glucocorticoid Receptor (GR) (AID 2282978); settings: HepG2 Attagene TRANS GR reporter, mRNA transcription;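 note: activators score as hits since higher reporter transcript over DMSO is fitted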
Glucocorticoid receptor (Homo sapiens), sequence (P04150 whole entry, looked up, the tested form may be a part): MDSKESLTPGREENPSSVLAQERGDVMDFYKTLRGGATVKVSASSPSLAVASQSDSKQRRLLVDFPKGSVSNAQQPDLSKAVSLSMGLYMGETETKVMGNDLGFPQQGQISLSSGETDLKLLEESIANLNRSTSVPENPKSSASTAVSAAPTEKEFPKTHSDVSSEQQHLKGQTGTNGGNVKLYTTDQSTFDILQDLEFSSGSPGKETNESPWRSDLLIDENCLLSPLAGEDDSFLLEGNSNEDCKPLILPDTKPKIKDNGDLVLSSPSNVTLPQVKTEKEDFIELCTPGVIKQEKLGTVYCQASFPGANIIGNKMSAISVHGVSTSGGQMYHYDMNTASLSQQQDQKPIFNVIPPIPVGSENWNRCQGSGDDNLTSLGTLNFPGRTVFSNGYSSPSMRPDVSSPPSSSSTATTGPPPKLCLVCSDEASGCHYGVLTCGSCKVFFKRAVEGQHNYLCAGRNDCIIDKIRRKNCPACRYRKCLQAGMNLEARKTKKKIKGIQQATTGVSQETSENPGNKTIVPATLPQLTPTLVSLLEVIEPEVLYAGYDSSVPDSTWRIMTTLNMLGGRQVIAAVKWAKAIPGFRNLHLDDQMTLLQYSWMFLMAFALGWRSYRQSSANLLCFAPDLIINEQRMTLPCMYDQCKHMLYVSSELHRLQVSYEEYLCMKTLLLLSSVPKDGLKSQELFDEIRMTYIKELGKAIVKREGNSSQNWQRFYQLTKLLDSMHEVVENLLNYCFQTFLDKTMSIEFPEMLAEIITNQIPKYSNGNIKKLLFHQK
How it was run: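 Exogenous NR-GAL4 fusion activity was assessed through induced GAL4-UAS reporter transcripts in transfected human HepG2 cells, quantified after 24 h by RT-PCR and fluorescent capillary electrophoresis with DMSO as baseline.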

[16] = target: Bile acid receptor (Homo sapiens) (UniProt Q96RI1); assay: ATG_FXR_TRANS: Attagene TRANS-FACTORIAL HepG2 Assay for Farnesoid X Receptor (FXR) (AID 2282979); settings: HepG2 Attagene TRANS FXR-GAL4 reporter transcription;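 note: hits raise reporter mRNA above DMSO so AC50 marks FXR activation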
How it was run: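 Read-out: fluorescent reporter transcripts quantified by capillary electrophoresis after RT-PCR of total RNA. Source cells were HepG2 transiently carrying chimeric NR-GAL4 plus GAL4-UAS reporter units, dosed 24 h. Activity fitted upward relative to DMSO baseline.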

[17] = target: Oxysterols receptor LXR-alpha (Homo sapiens) (UniProt Q13133); assay: ATG_LXRa_TRANS: Attagene TRANS-FACTORIAL HepG2 Assay for human Liver X Receptor alpha (LXRa) (AID 2282980); settings: HepG2 Attagene TRANS reporter, LXRa transactivation
Oxysterols receptor LXR-alpha (Homo sapiens), sequence (Q13133 whole entry, looked up, the tested form may be a part): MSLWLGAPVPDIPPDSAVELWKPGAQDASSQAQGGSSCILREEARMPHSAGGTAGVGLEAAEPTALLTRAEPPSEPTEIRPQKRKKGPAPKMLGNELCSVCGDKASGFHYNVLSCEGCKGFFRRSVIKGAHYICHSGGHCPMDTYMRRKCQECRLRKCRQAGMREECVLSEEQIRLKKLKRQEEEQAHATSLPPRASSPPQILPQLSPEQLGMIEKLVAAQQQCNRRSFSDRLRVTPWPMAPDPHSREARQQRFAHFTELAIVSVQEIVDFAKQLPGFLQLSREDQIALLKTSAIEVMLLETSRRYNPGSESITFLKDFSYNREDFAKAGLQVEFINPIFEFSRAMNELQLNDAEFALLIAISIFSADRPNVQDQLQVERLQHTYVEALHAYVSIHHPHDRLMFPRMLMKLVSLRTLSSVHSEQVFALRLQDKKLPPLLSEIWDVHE
How it was run: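 Read-out: reporter transcript levels by RT-PCR plus capillary electrophoresis, fluorescence intensity. Transiently transfected HepG2, exogenous NR-GAL4 chimera, GAL4-UAS reporters; 24 h compound exposure. Activity = increase over DMSO negative control.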

[18] = target: Nuclear receptor subfamily 4 group A member 2 (Homo sapiens) (UniProt P43354); assay: ATG_NURR1_TRANS: Attagene TRANS-FACTORIAL HepG2 Assay for human Nuclear Receptor Related Protein 1 (NURR1) (AID 2282985); settings: HepG2 Attagene TRANS reporter, mRNA readout
How it was run: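 Endpoint: reporter mRNA increase relative to DMSO. HepG2 cells transfected with reporter units, treated 24 h; RNA processed by RT-PCR, labelling, HpaI digestion and capillary electrophoresis.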

[19] = ATG_GAL4_TRANS: Attagene TRANS-FACTORIAL HepG2 Assay for GAL4 (Internal Marker) (AID 2282976); settings: HepG2 Attagene TRANS GAL4 internal marker reporter
How it was run: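 RT-PCR/capillary electrophoresis readout of reporter mRNA. HepG2, transient MRTU transfection (GAL4-UAS reporters), 24 h compound exposure. Background-control endpoint, positive direction vs DMSO baseline.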

[20] = target: Oxysterols receptor LXR-beta (Homo sapiens) (UniProt P55055); assay: ATG_LXRb_TRANS: Attagene TRANS-FACTORIAL HepG2 Assay for human Liver X Receptor beta (LXRb) (AID 2282981); settings: HepG2 Attagene TRANS GAL4-LXRb reporter, mRNA
Oxysterols receptor LXR-beta (Homo sapiens), sequence (P55055 whole entry, looked up, the tested form may be a part): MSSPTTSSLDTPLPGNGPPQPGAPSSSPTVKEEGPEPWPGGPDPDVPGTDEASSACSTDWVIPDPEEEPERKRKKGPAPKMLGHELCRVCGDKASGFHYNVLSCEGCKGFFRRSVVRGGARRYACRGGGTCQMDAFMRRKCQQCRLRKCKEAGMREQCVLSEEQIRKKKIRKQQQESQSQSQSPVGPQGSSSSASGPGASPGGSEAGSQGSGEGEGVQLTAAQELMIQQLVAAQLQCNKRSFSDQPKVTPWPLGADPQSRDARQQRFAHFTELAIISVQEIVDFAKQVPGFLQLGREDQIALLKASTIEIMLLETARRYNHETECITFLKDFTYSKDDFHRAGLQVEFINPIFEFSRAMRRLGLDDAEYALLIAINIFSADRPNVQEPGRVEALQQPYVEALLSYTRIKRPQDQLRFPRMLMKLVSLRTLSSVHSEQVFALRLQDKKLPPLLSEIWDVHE
How it was run: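 Multiplexed reporter assay, HepG2, 24 h dosing. Fluorescence of labelled RT-PCR products after capillary electrophoresis gives transcript level; positive fitting direction relative to DMSO.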

Measured: AC50

O=[N+]([O-])c1cc(N(CCO)CCO)ccc1NCCO
inactive: [1] | [2] | [3] | [4] | [5] | [6] | [7] | [8] | [9] | [10]

NS(=O)(=O)c1cc(C(=O)O)c(NCc2ccco2)cc1Cl
inactive: [1] | [2] | [3] | [4] | [5] | [11] | [8] | [9] | [10]

CCCCCCCCOS(=O)(=O)O
active: [13] 100 µM
not listed: [4] | [6] | [7] | [9] | [17] | [18] | [19] | [20]
inactive: all other assays above

Nc1ccn([C@H]2CC[C@@H](CO)O2)c(=O)n1
inactive: [1] | [2] | [3] | [5] | [17] | [7] | [8] | [10]

O=C(O)c1ccc(C(=O)O)c(C(=O)O)c1
not listed: [4] | [6] | [7] | [12] | [16] | [19] | [20]
inactive: all other assays above

CCC(=O)OC(C)(C)C1CC=C(C)CC1 (stereo not drawn)
active: [13] 78.3 µM
not listed: [4] | [6] | [8] | [11] | [14] | [15]
inactive: all other assays above

Cc1cc(O)c2c(c1)C(=O)c1cc(O)cc(O)c1C2=O
active: [5] 9.89 µM
not listed: [4] | [6] | [9] | [12] | [13] | [15] | [16] | [19]
inactive: all other assays above

COc1ccccc1NC(=O)CC(C)=O
active: [4] 68.2 µM
not listed: [1] | [8] | [11] | [13] | [14] | [15] | [16]
inactive: all other assays above

[Cu+]
inactive: [1] | [2] | [3] | [13] | [5] | [6] | [15] | [20] | [7] | [18] | [10]

OCCN1CCOCC1
active: [13] 67.5 µM
not listed: [4] | [6] | [11] | [12] | [14] | [15] | [16]
inactive: all other assays above

CC(C)(CO)CO
inactive: [1] | [2] | [3] | [14] | [5] | [15] | [17] | [7] | [10]

CC(=O)N(C)C
inactive: [1] | [2] | [3] | [14] | [5] | [6] | [11] | [15] | [10]
